This is a sample that favours compounds with a hit; in the whole collection about 6.6% have one here.
HT1080NT lethal: qHTS for induction of synthetic lethality in tumor cells producing 2HG: qHTS for the HT-1080-NT fibrosarcoma cell line. HT-1080-NT fibrosarcoma viability, CellTiter-Glo ATP luminescence, 48 h. Potency, µM (top dose mostly 46.1 µM), for the others: at the highest dose activity, negative = less viability, usual class: cytotoxic. 1.6% of 360,000 active. AID 686970, 2013;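 note: NT is the 2HG producing partner of a matched IDH1 knockdown line; 0% = DMSO-treated cells and -100% = media-only wells without cells; nearly all actives have a fitted effect of over 55% in size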
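Compounds were tested in concentration-response format on HT-1080-NT cells for 48 hours at 37 degrees C. Cell viability came from CellTiter-Glo luminescence; curves were classified by r2, response magnitude and activity.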
KB-V1 MDR tox: qHTS assay for MDR1-selective chemotherapeutics: Primary screen using the drug-selected MDR subline cells KB-V1. KB-V1 MDR cells viability, CellTiter-Glo, 72 h. Potency, µM (titrated, usually from 46.1 µM), usual class: cytotoxic. 3.4% of 400,000 active; note: % is set by controls: 0 for no effect and ±100 for the full control effect; nearly all actives have a fitted effect of over 60% in size
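Potencies derive from concentration-effect curves fitted to normalized luminescence (CellTiter-Glo) of KB-V1 cells treated for 72 h at 37 degrees C in phenol-red-free DMEM containing 10% FBS.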
HepG2 viability: qHTS for Inhibitors of TGF-b: Cytotox Counterscreen | HepG2 CAGA-GFP viability, ATP luminescence, 18 h | Potency, µM (highest dose often 46.1 µM), without a hit: at the highest dose activity change, negative = cytotoxicity, hits mostly cytotoxic | 0.76% of 410,000 active
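CellTiter-Glo luminescence gave cytotoxicity after 18 hours at 37 degrees C. The cells were HepG2 CAGA-GFP in 1% FBS DMEM, stimulated with 500 pg/mL TGF-beta after compound addition. %Activity was normalised to no-cell wells (complete cell-killing) and DMSO (no toxicity), and curves were fitted and classified.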
KB-3-1 tox: qHTS assay for MDR1-selective chemotherapeutics: Primary screen using the parental adenocarcinoma cell KB-3-1; KB-3-1 viability, CellTiter-Glo ATP luminescence, 72 h; Potency, µM (top dose mostly 46.1 µM), most hits filed as cytotoxic; 1.4% of 400,000 active; note: % is set by controls: 0 for no effect and ±100 for the full control effect; nearly all actives have a fitted effect of over 60% in size
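Luminescent ATP read-out (CellTiter-Glo) measures survival of drug-naive KB-3-1 cells after 72 h compound exposure at 37 °C. Titration series was screened from lowest to highest concentration, with DMSO vehicle plates as background controls.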
TGFb SMAD3 inh: qHTS for Inhibitors of TGF-b. HepG2 CAGA-GFP TGF-b/SMAD3 reporter, GFP fluorescence, 18 h; TGF-beta stimulated, 500 pg/mL final. Potency, µM (highest dose often 46.1 µM), without a hit: at the highest dose activity, negative = inhibition, usual class: inhibitors. 1.2% of 410,000 active. AID 588855, 2011; note: % is set by controls: 0 for no effect and ±100 for the full control effect; nearly all actives have a fitted effect of over 65% in size
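HEPG2 CAGA-GFP cells (1000/well, DMEM with 1% FBS) were pre-incubated 2 h at 37 degrees C, given compound by pin tool, then stimulated with TGF-beta at 500 pg/mL final for 18 h before per-cell GFP fluorescence imaging.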
HT1080 IDH1KD tx: qHTS for induction of synthetic lethality in tumor cells producing 2HG: qHTS for the HT-1080-IDH1KD cell line | Potency, µM (titrated, usually from 46.1 µM), for the others: top-dose activity, negative = toxicity, usual class: cytotoxic | HT-1080 IDH1 knockdown viability, ATP luminescence, 48 h | 2% of 360,000 active;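 note: 0% = DMSO wells and -100% = cell-free medium wells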
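Viability of IDH1-knockdown HT-1080 fibrosarcoma cells was assessed by CellTiter-Glo after 48 h at 37 °C with titrated compound; concentration-effect curves were classified by fit quality and response size.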
* = called active by the depositor; i = inactive; ? = inconclusive; · = no result shown; ! = not active in a repeat; [ ] = dose if it differs, or a comment. Calls come from the whole dose curve; as a rule, active = well fitted curve in the direction sought with a large enough effect; inconclusive = small, poorly fitted or top-dose-only effect, or another doubt; inactive = no such curve, though single readings can be large; an effect the other way counts as inactive or inconclusive. Potency is the fitted concentration of half-maximal effect.

SMILES	HT1080NT lethal	KB-V1 MDR tox	HepG2 viability	KB-3-1 tox	TGFb SMAD3 inh	HT1080 IDH1KD tx
O=[N+]([O-])c1ccc(NN=Cc2ccccc2O)nc1	?	i	-59%	i	?	7.3µM*
CC(=O)Nc1ccc(-c2ccnc3c2CC(C(=O)NCC2CCOCC2)O3)cc1 (configuration not stated)	?	i	-5%	5.8µM*	-6%	?
Cc1ccc(-n2cc(CN(C)Cc3ncc[nH]3)c(-c3cccc(C)c3)n2)cc1	18µM*	?	-24%	i	?	18µM*
CCN(Cc1ccccc1)C(=O)C1CCN(Cc2ccc(OC)c(OC)c2OC)CC1	-3%	8.2µM*	3%	i	14%	-8%
CN(C)c1ccc(/C=C/c2sc3ccccc3[n+]2CCCCI)cc1	·	23µM*	-30%	?	?	·
COc1cccc(C2=NS(=O)(=O)N(C)C(C(=O)Nc3cccc(O)c3)=C2)c1	·	i	-4%	i	-28%	·
CCn1ncc(Br)c1C(=O)Nc1ccc2c(c1)OCCO2	3%	21µM*	-23%	?	-4%	-2%
CCOc1ccc(OCC)c(-c2c(=O)n(OCc3ccccc3C(=O)OC)c3ccccc3[n+]2[O-])c1	-2%	3.7µM*	3%	i	-7%	-26%
S=C(NC1CCCCC1)N1CCc2ccccc2C1	-9%	15µM*	-9%	?	?	?
CCN(CC)c1ccc(C(=O)NCc2ccc3c(c2)CCN3C(=O)c2ccc(F)cc2)cc1	·	?	-1%	15µM*	22%	·
O=[N+]([O-])c1cc(CN2CCCC2)c2cccnc2c1O	16µM*	5.8µM*	1%	?	6%	?
Cc1ccc(CNC(=O)Cn2cc(S(=O)(=O)Cc3cccc(Cl)c3)c3ccccc32)cc1	·	i	-1%	i	0%	·
CN1/C(=C/C(=O)c2nc(S(C)(=O)=O)ncc2Cl)C(C)(C)c2ccccc21	?	?	-122%	?	?	4.6µM*
CC(C)c1ccc(NC(=O)C2CCCN(S(=O)(=O)c3ccc(Br)s3)C2)cc1 (configuration not stated)	·	i	-9%	i	-9%	·
COc1ccc(-c2onc(C)c2C)cc1S(=O)(=O)N1CCN(c2cc(C)ccc2C)CC1	·	·	8%	·	?	·
CN(C)c1nc(-c2ccccn2)nnc1-c1ccccc1	-24%	?	-4%	?	2%	?
COc1cc(-c2cc3n(C)c(C)c(CCC(=O)NC4CCC(C)CC4)c(=O)n3n2)cc(OC)c1OC (configuration not stated)	·	·	-11%	·	3%	·
On1c(-c2ccc(Cl)cc2)nc2ccccc21	-19%	i	-11%	i	0%	0%
COc1ccc(NC(=O)CN2C(=O)COc3ccc(S(=O)(=O)Nc4ccccc4)cc32)cc1OC	·	·	-3%	·	?	·
O=C(/C=C/c1ccco1)Nc1ccc(Oc2ccc(Cl)cc2)cc1	5.8µM*	?	-22%	5.8µM*	-17%	4.1µM*
c1ccc(-c2noc(CSc3nnnn3C3CCCCC3)n2)cc1	-1%	18µM*	-14%	i	-13%	0%
Cc1ccccc1C(=O)N1CCN(CCc2ccccn2)CC1	·	i	-1%	i	4%	·
O=C(COc1ccc([N+](=O)[O-])cc1)N/N=C/c1cc([N+](=O)[O-])ccc1N1CCOCC1	-6%	16µM*	6%	i	-23%	-1%
O=C(C[C@H]1C/C=C\C[C@@H](Cc2ccc(F)cc2)C(=O)O[C@H](c2ccccc2)CNC1=O)N[C@@H](CO)Cc1ccccc1	-10%	i	0%	i	-5%	10%
COc1cc(NC(=O)CSc2nc(C)c(C)c(C)n2)c(C)cc1[N+](=O)[O-]	-4%	15µM*	-1%	i	-1%	-3%
SMILES	HT1080NT lethal	KB-V1 MDR tox	HepG2 viability	KB-3-1 tox	TGFb SMAD3 inh	HT1080 IDH1KD tx
CC(NC(=O)CCc1ccccc1)c1cc2c(cc1Cl)OCCO2 (configuration not stated)	-6%	21µM*	-3%	?	-3%	0%
O=S(=O)(Nc1cccnc1Cl)c1ccc2c(c1)OCCO2	?	i	-3%	i	5%	-5%
Cc1ccc(S(=O)(=O)N[C@@H](Cc2ccccc2)C(=O)CCl)cc1	?	?	-94%	?	?	16µM*
O=C(CSc1nnc(-c2c[nH]c3ccccc23)o1)N(Cc1ccccc1)c1ccc(F)cc1	?	12µM*	-43%	i	?	-29%[9.24 µM]
CC1=C(C(=O)Nc2ccccc2)C(c2ccncc2)n2nc(SCc3ccccc3)nc2N1 (configuration not stated)	·	?	1%	i	25%	·
COc1cccc(CNC(=O)c2c(O)nc3ccccn3c2=O)c1	·	23µM*	0%	i	3%	·
COCCNC(=S)N/N=C(\C)c1ccc(Cl)c(Cl)c1Cl	0%	i	8%	i	?	-9%
COc1cccc(C2=NC(C)(C)NC(c3ccccc3O)C2)c1 (configuration not stated)	0%	i	18µM*	i	?	-5%
COc1cccc(S(=O)(=O)N(C)C[C@@H]2OCc3cnnn3CCCC(=O)N([C@H](C)CO)C[C@H]2C)c1	19%	i	7%	i	2%	-16%
Cc1nc2c(c3c1[nH]c1ccccc13)C(O)CC(C)(C)C2 (configuration not stated)	0%	16µM*	-28%	?	-33%	-1%
Cc1ccccc1CN1[C@H](C)[C@H](c2ccccc2)OCCS1(=O)=O	·	?	-6%	?	?	·
O=c1c2cc(NC(=S)NC3CCCCC3)ccc2nc2n1CCCCC2	-16%	?	-10%	i	2%	-13%
CC1=Nc2cc(C(=O)NC3CCC(C)CC3)ccc2Sc2c(C)ccc(C)c21 (configuration not stated)	·	0.26µM*	-25%	0.52µM*	?	·
COc1ccc(Cc2[nH]n3c(=O)cc(C(C)C)nc3c2-c2ccccc2)cc1	?	i	11µM*	10µM*	?	?
Cc1cc(C)c2c(=O)c3c(oc2c1)C(=O)N(CCCOC(C)C)C3c1ccccc1F (configuration not stated)	·	i	2%	i	7%	·
Oc1ccc(C[C@@H]2CNCCN2CC2CCCCC2)cc1	-26%	i	-50%	i	-7%	-4%
CCCCNC(=O)c1sc(=S)n2c1[nH]c(=O)c1ccccc12	-3%	i	-29%	i	?	-2%
